# Sampled rows, rich in hits. Any-hit rate of the full collection: about 19%.
# DT40 TDP1 CPT: growth inhibition of DT40 Tdp1-/-;hTDP1 cells with camptothecin (screen for TDP1 inhibitors); chicken DT40 Tdp1-/-;hTDP1 cells + 20 nM CPT, ATP luminescence, 48 h; AID 686979; hit rate 12% among 420,000; Potency, µM (top dose mostly 46.2 µM), for the others: at the highest dose activity change, negative = growth inhibition, most hits filed as inhibitors; further: potency means the concentration at half of the fitted maximal effect; nearly all actives have a fitted effect of over 55% in size
#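 Chicken DT40 Tdp1-/- cells stably complemented with human TDP1 were seeded at 400 cells/well in medium containing 20 nM camptothecin, exposed to pin-transferred compounds, and grown at 37 °C for at least 48 hr. Viability was read as ATP luminescence.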
# HT1080NT lethal: kills 2HG-producing HT-1080-NT fibrosarcoma cells; HT-1080-NT fibrosarcoma viability, CellTiter-Glo ATP luminescence, 48 h; Potency, µM (titrated, usually from 46.1 µM), without a hit: top-dose activity, negative = less viability, usual class: cytotoxic; hit rate 1.6% among 360,000; AID 686970;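 further: NT is the 2HG producing partner of a matched IDH1 knockdown line; potency means the concentration at half of the fitted maximal effect; 0% = DMSO-treated cells and -100% = media-only wells without cells; nearly all actives have a fitted effect of over 55% in size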
#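 Viability by CellTiter-Glo luminescence after 48 h compound exposure at 37C of HT-1080-NT cells (750/well, RPMI, 5% FBS). % activity scaled between DMSO wells and medium-only wells, then curve-fitted and categorized by curve class.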
# IL-1B inflam inh: blocks inflammasome-driven IL-1 beta release; THP-1 LPS/ATP IL-1B secretion, AlphaLISA, 16 h; stronger effect = lower value; hit rate 4.7% among 360,000; AID 743279; activity change, % at 57.5 µM; in the data active means activity change below about -50%; inconclusive means mostly about -30% to -49%
#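 Secreted IL-1B measured by AlphaLISA bead assay after 16 h compound exposure of THP-1 cells; compounds (final up to 57.5 uM) added 1 h before LPS (250 ng/mL) and ATP (1.25 mM) stimulation; lower signal means less secretion.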
# DT40 TDP1 no CPT: qHTS for Inhibitors of human tyrosyl-DNA phosphodiesterase 1 (TDP1): qHTS in cells in absence of CPT. DT40 Tdp1-/- hTDP1 cells, no CPT, ATP luminescence, 48 h. Potency, µM (series often up to 46.2 µM), for inactives: at the top dose activity change, negative = growth inhibition, usual class: inhibitors. hit rate 15% among 420,000; further: potency means the concentration at half of the fitted maximal effect; nearly all actives have a fitted effect of over 55% in size
#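 No-CPT arm: Tdp1-/-;hTDP1 DT40 cells (400/well) plus compounds, incubated ≥48 hr at 37 °C. Readout CellTiter-Glo luminescence.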
# HT1080 IDH1KD tx: toxicity to HT-1080 IDH1 knockdown cells (counter line); HT-1080 IDH1 knockdown viability, ATP luminescence, 48 h; Potency, µM (titrated, usually from 46.1 µM), for the others: at the highest dose activity, negative = toxicity, most hits filed as cytotoxic; hit rate 2% among 360,000;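 further: potency means the concentration at half of the fitted maximal effect; 0% = DMSO wells and -100% = cell-free medium wells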
#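 IDH1KD HT-1080 cells, 750/well, RPMI + 5% FBS; compound pinned after 2 h settling; 48 h, 37 °C; CellTiter-Glo luminescence; % activity normalised to DMSO and no-cell wells; curves fitted, classed by r2 and efficacy.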
# * = called active by the depositor; u = inconclusive; x = no result shown; ! = not active in a repeat; [ ] = remark or other dose. Unless noted, the call rests on the fitted dose curve; in most records, active means well fitted curve in the direction sought with a large enough effect; inconclusive means small, poorly fitted or top-dose-only effect, or another doubt; inactive means no such curve, though single readings can be large; an effect the other way counts as inactive or inconclusive. Unless noted, on the % scale 0 is the no-effect control and ±100 the full control effect.
SMILES,DT40 TDP1 CPT,HT1080NT lethal,IL-1B inflam inh,DT40 TDP1 no CPT,HT1080 IDH1KD tx
COCCn1c(=S)[nH]c2cc(C(=O)N3CCN(c4cccc(Cl)c4)CC3)ccc2c1=O,21µM*,-7%,-16,4.1µM*,-10%
COC(=O)C(C)Sc1ncnc2c1c(-c1ccccc1)cn2-c1ccc(F)cc1 (stereo not drawn),4.1µM*,x,x,16µM*,x
CC(C)c1cnc2c(c1SCC(=O)Nc1cccc(F)c1)c(=O)n(C)c(=O)n2C,u,x,x,15µM*,x
S=c1nc(-c2ccccc2)oc2c1CCCC2,u,2%,14,26µM*,12%
COc1ccc(C(C)(O)c2nc(-c3ccc4ccccc4c3)cs2)cc1 (stereo not drawn),u,u,6,u,u
CC(C)(C)N(Cc1ccccc1)C(=O)COC(=O)CNS(=O)(=O)c1ccc2ccccc2c1,-14%,3%,22,-19%,0%
CCOc1ccccc1NC(=O)N1CCc2c(sc(C)c2CC)C1c1ccccc1 (stereo not drawn),u,x,x,15µM*,x
COc1ccc(C2c3ccc4ccccc4c3Oc3ncn(Cc4ccco4)c(=N)c32)cc1OC (stereo not drawn),23µM*,21µM*,u,16µM*,21µM*
Cc1ccc2c(c1)c(=O)c1c3n2CCN(C(=O)CCl)C3CC1 (stereo not drawn),26µM*,-4%,-15,16µM*,-4%
CCc1cccc(NC(=O)CCS(=O)(=O)c2ccc(C)cc2)c1,u,x,x,-24%,x
COc1ccc(C2(C)NC(=O)N(CC(=O)NCc3ccccc3)C2=O)cc1OC (stereo not drawn),-6%,6%,11,1%,16%
COc1ccc(S(=O)(=O)NCC2CCC(C(=O)NCCCN3CCCC3=O)CC2)cc1 (stereo not drawn),2%,-5%,-12,8%,-3%
Cc1ccc(C)c(OCC(O)CN2CCC(CN3C(=O)c4cccc5cccc(c45)C3=O)CC2)c1 (stereo not drawn),5.2µM*,0%,-97*,5.8µM*,0%
CCN1CCN(CC(=O)N2N=C(c3ccc(OC)cc3)CC2c2ccc(OC)cc2)C(=O)C1=O (stereo not drawn),-3%,5%,-10,4%,3%
Cc1cc(NC(=O)c2oc3c(c2C)-c2[nH]ncc2CC3)ccc1Br,u,x,x,18µM*,x
Cc1ccc2ccc(C(Nc3ccccc3)c3ccc(C(C)C)cc3)c(O)c2n1 (stereo not drawn),15µM*,u,69,12µM*,u
C=CCOc1ccc2nnc(C)n2n1,3%,0%,u,-4%,1%
CC(C)C(C)(C)C(C)(C)C(C)(C)S,11%[92.5 µM],x,x,6%[92.5 µM],x
Cc1cc(C)c2c(CC(=O)N(Cc3ccc(Cl)cc3)Cc3ccco3)coc2c1,u,x,x,8.2µM*,x
COc1cccc(CN2CCN(C(=O)[C@H]3O[C@@H](n4cnc5c(N)ncnc54)[C@H](O)[C@@H]3O)CC2=O)c1,13%,16%,-26,1%,24%
CCc1ccc(-c2nc(CS(=O)CC(=O)NCc3ccco3)c(C)o2)cc1 (stereo not drawn),u,-6%,0,1%,-5%
Cc1cccc(CNc2ncc(-c3cccc([N+](=O)[O-])c3)n2C)c1,u,-5%,-27,16µM*,2%
O=C1CN(S(=O)(=O)c2cc(Cl)ccc2Cl)CCN1,3%,5%,9,-7%,-4%
NC(c1ccccc1)c1csc(Nc2ccc(C(=O)NCCO)cc2)n1 (stereo not drawn),u,0%,18,u,17%
COc1ccc(CCN2C(=O)CC(NCCc3ccc(S(N)(=O)=O)cc3)C2=O)cc1OC (stereo not drawn),-19%,-2%,33,u,-2%
SMILES,DT40 TDP1 CPT,HT1080NT lethal,IL-1B inflam inh,DT40 TDP1 no CPT,HT1080 IDH1KD tx
COc1ccc(C(=O)CSc2cc(C)nc(SCC(=O)c3ccc(C)cc3)n2)cc1,-21%,-3%,28,-27%,-25%
CCCn1nnc(NC(=S)NC(=O)Cc2ccccc2)n1,u,-24%,90,23µM*,u
COCCNC(=O)C1CCCN(C(=O)c2ccc(SC(F)(F)F)cc2)CC1 (stereo not drawn),-11%,5%,32,-4%,15%
Cc1ccc(-n2ncc3c(N4CCN(c5ccccc5)CC4)ncnc32)cc1C,u,x,x,13µM*,x
COc1cccc(/C=N/Nc2ncnc3scc(-c4ccccc4)c23)c1OC,u,20µM*,-67*,18µM*,11µM*
CC(C)(C)N1CSC(=S)N(Cc2ccccc2)C1,5.2µM*,19%,6,4.6µM*,2%
O=S(=O)(c1ccc(Cl)cc1)N1CCN(Cc2ccncc2)CC1,u,11%,1,u,11%
O=C(/C=C/c1ccc[nH]1)c1ccccc1,26µM*,6%,u,u,-7%
Cn1c(=O)c2cc(NC(=S)NC3CC3)ccc2n1C/C=C/c1ccccc1,-3%,0%,-23,-2%,2%
CC(C)CC1NC(=O)c2cc3ccccc3cc2-n2c1nc1cc(Cl)ccc1c2=O (stereo not drawn),u,10%,73,18µM*,14%
COc1cc(CNC(=O)c2cc(-c3ccc(OC)cc3C)n[nH]2)cc(OC)c1,u,4%,-22,-11%,30%
Cc1ccc(C(=O)NCC(=O)N2CCCC(C(F)(F)F)C2)s1 (stereo not drawn),6%,9%,0,2%,4%
COc1ccc(C(C)(C)C)cc1NC(=O)C1CC=CCC1C(=O)O (stereo not drawn),u,1%,27,15µM*,5%
COc1ccnc(NCc2cccc(C(F)(F)F)c2)c1C#N,12%,-1%,-9,-5%,7%
COc1ccc(NC(=O)Cc2nnc(SCC(=O)c3ccccc3)n2C)cc1,2%,-1%,21,-22%,0%
CCN(c1ccccc1)S(=O)(=O)c1ccc(Oc2ccc(C(C)=O)cc2OC)nc1,u,-1%,14,16µM*,-10%
